Source: PubChem BioAssay (NCI)
Several values for one entry are separate records, joined by “and”; a condition that tells them apart may be missing. Identical values can stand only once. About 83,000 compounds went through this panel and 20% of them were active in at least one assay; those are over-represented in the sample as a whole.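 Each cell line was grown in a 96-well plate and treated with one concentration of compound for 48 hours. Values below 10 were considered active.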 Activity calls are given as the source filed them.

What was measured:
Assay in all cases: NCI-60 one-dose screen, 48 h (100 = growth as untreated, 0 = no growth, -100 = all killed)
Settings in all cases: 10 µM unless noted
HCT-15 colon = tested on: HCT-15 colon
HT29 colon = tested on: HT29 colon
SNB-75 CNS = tested on: SNB-75 CNS
U251 CNS = tested on: U251 CNS
PC-3 prostate = tested on: PC-3 prostate
SK-MEL-5 melanoma = tested on: SK-MEL-5 melanoma
UACC-62 melanoma = tested on: UACC-62 melanoma
LOX IMVI melanoma = tested on: LOX IMVI melanoma
SK-MEL-28 melanoma = tested on: SK-MEL-28 melanoma
SNB-19 CNS = tested on: SNB-19 CNS

Measured: growth

OC(CC(c1ccccc1)c1cccc2ccccc12)(c1ccccc1)c1ccccc1 (stereo not drawn)
inactive: HCT-15 colon 78.9% and 68.3% | HT29 colon 68.2% and 52.6% | SNB-75 CNS 103% and 74.6% | U251 CNS 90.4% and 87.7% | PC-3 prostate 60.6% and 56.4% | SK-MEL-5 melanoma 88.3% and 95.5% | UACC-62 melanoma 76.7% and 79.4% | LOX IMVI melanoma 80.5% and 74.8% | SK-MEL-28 melanoma 95.8% and 100%

CCNCc1ccccc1
inactive: HCT-15 colon 112% | HT29 colon 98.8% | SNB-75 CNS 102% | SNB-19 CNS 109% | U251 CNS 101% | PC-3 prostate 103% | UACC-62 melanoma 100% | LOX IMVI melanoma 97.8% | SK-MEL-28 melanoma 96.9%

CCCCCCCCCCCCCCCCC(=O)O
inactive: HCT-15 colon 102% | HT29 colon 97.7% | SNB-75 CNS 101% | SNB-19 CNS 105% | U251 CNS 98% | PC-3 prostate 104% | UACC-62 melanoma 101% | LOX IMVI melanoma 98.4% | SK-MEL-28 melanoma 117%

COc1cc(C2c3cc4c(cc3C(OC(=O)C[n+]3ccccc3)C3COC(=O)C23)OCO4)cc(OC)c1OC (stereo not drawn)
inactive: SNB-75 CNS 48.3% | PC-3 prostate 35% | UACC-62 melanoma 15.9% | LOX IMVI melanoma 12.7% | SK-MEL-28 melanoma 61.6%
active: HCT-15 colon 4.19% | HT29 colon 4.68% | U251 CNS 2.86% | SK-MEL-5 melanoma -32.5%

Cc1ccc([N+](=O)[O-])cc1Br
inactive: HCT-15 colon 101% | HT29 colon 70.7% | SNB-75 CNS 104% | U251 CNS 96.4% | PC-3 prostate 94.8% | SK-MEL-5 melanoma 99.8% | UACC-62 melanoma 95.8% | LOX IMVI melanoma 105% | SK-MEL-28 melanoma 104%

O=C(O)c1cc(=O)[nH]c(=O)[nH]1
inactive: HCT-15 colon 102% and 97.9% | HT29 colon 93.3% and 110% | SNB-75 CNS 102% and 86.4% | U251 CNS 105% and 95.8% | PC-3 prostate 91.4% and 80.3% | SK-MEL-5 melanoma 82.6% | UACC-62 melanoma 103% and 92.5% | LOX IMVI melanoma 98.8% and 92.3% | SK-MEL-28 melanoma 114% and 93.6%

O=P(O)(O)OC1C(OP(=O)(O)O)C(OP(=O)(O)O)C(OP(=O)(O)O)C(OP(=O)(O)O)C1OP(=O)(O)O.[Cu+2] (stereo not drawn)
inactive: HCT-15 colon 102% | HT29 colon 96.5% | SNB-75 CNS 136% | U251 CNS 32.6% | PC-3 prostate 105% | UACC-62 melanoma 79.7% | LOX IMVI melanoma 69.7% | SK-MEL-28 melanoma 116%
active: SK-MEL-5 melanoma -56.1%

N=C(N)N1CCc2ccccc2C1
inactive: HCT-15 colon 109% and 103% | HT29 colon 102% and 105% | SNB-75 CNS 98% and 109% | SNB-19 CNS 99.9% and 103% | U251 CNS 89.2% and 98.4% | PC-3 prostate 89.3% and 128% | UACC-62 melanoma 99.3% and 99% | LOX IMVI melanoma 84.3% and 113% | SK-MEL-28 melanoma 109%

O=S(=O)(O)c1ccc2cc(O)ccc2c1
inactive: HCT-15 colon 112% | HT29 colon 103% | SNB-75 CNS 93.6% | SNB-19 CNS 109% | U251 CNS 98.7% | PC-3 prostate 94.7% | UACC-62 melanoma 99.7% | LOX IMVI melanoma 104% | SK-MEL-28 melanoma 117%

OCCCc1ccccc1
inactive: HCT-15 colon 100% | HT29 colon 94.9% | SNB-75 CNS 88.7% | U251 CNS 95.6% | PC-3 prostate 100% | SK-MEL-5 melanoma 103% | UACC-62 melanoma 96.2% | LOX IMVI melanoma 107% | SK-MEL-28 melanoma 108%

Nc1ccc(O)c(C(=O)O)c1
inactive: HCT-15 colon 97.3% and 107% and 99.2% | HT29 colon 111% and 113% and 115% | U251 CNS 74.5% and 101% | PC-3 prostate 89.6% and 105% | SK-MEL-5 melanoma 93.4% and 94.1% and 108% | UACC-62 melanoma 91.3% and 102% and 84.2% | LOX IMVI melanoma 84% and 99.5% | SK-MEL-28 melanoma 94.7% and 116% and 115%

COc1ccc([N+](=O)[O-])cc1OC
inactive: HCT-15 colon 96.3% and 98.9% | HT29 colon 112% and 101% | SNB-19 CNS 102% and 107% | U251 CNS 104% and 95.6% | PC-3 prostate 94.1% and 102% | SK-MEL-5 melanoma 104% and 106% | UACC-62 melanoma 104% and 107% | LOX IMVI melanoma 98.2% and 101% | SK-MEL-28 melanoma 95.9% and 107%

O=C(c1ccncc1)c1c(Cc2ccccc2)ccc2ccccc12
inactive: HCT-15 colon 91.5% | HT29 colon 84.9% | SNB-19 CNS 96.7% | U251 CNS 88.8% | PC-3 prostate 83% | SK-MEL-5 melanoma 80.1% | UACC-62 melanoma 66.3% | LOX IMVI melanoma 90.8% | SK-MEL-28 melanoma 90.2%

O=c1[nH]c(=O)c2[nH]c(=O)[nH]c2[nH]1
inactive: HCT-15 colon 99% | HT29 colon 105% | SNB-19 CNS 103% | U251 CNS 101% | PC-3 prostate 96.2% | SK-MEL-5 melanoma 100% | UACC-62 melanoma 99.8% | LOX IMVI melanoma 102% | SK-MEL-28 melanoma 98.9%

C/C=C(/C(=O)NC(N)=O)C(C)C
inactive: HCT-15 colon 110% | HT29 colon 106% | SNB-75 CNS 120% | U251 CNS 98.8% | PC-3 prostate 105% | SK-MEL-5 melanoma 115% | UACC-62 melanoma 110% | LOX IMVI melanoma 100% | SK-MEL-28 melanoma 117%

CCOC(=O)c1csc(N)n1
inactive: HCT-15 colon 101% and 100% | HT29 colon 103% and 96.8% | SNB-19 CNS 89.9% and 96.8% | U251 CNS 111% and 86.7% | PC-3 prostate 95.4% and 94.5% | SK-MEL-5 melanoma 108% and 101% | UACC-62 melanoma 93.3% and 94.2% | LOX IMVI melanoma 105% and 99.1% | SK-MEL-28 melanoma 98.9% and 106%

COC(=O)C(Cc1cn(C(C)=O)c2ccccc12)P(=O)(OC)OC (stereo not drawn)
inactive: HCT-15 colon 103% | HT29 colon 108% | SNB-19 CNS 104% | U251 CNS 101% | PC-3 prostate 88.6% | UACC-62 melanoma 93.1% | LOX IMVI melanoma 92.7% | SK-MEL-28 melanoma 114%

C=CCN1C(=O)c2ccccc2C1=O
inactive: HCT-15 colon 109% | HT29 colon 122% | SNB-75 CNS 95.9% | U251 CNS 101% | PC-3 prostate 96.6% | SK-MEL-5 melanoma 101% | UACC-62 melanoma 90.8% | LOX IMVI melanoma 94.7% | SK-MEL-28 melanoma 108%

CCCC(=O)OCC(COC(=O)CCC)OC(=O)CCC
inactive: HCT-15 colon 106% | HT29 colon 102% | SNB-19 CNS 97.6% | U251 CNS 88.3% | PC-3 prostate 85.4% | SK-MEL-5 melanoma 98.5% | UACC-62 melanoma 89.9% | LOX IMVI melanoma 101% | SK-MEL-28 melanoma 108%

CC(=O)Nc1ccc(OC(C)=O)cc1
inactive: HCT-15 colon 13.5% and 102% | SNB-75 CNS 37.6% and 94.3% | U251 CNS 11.7% and 102% | PC-3 prostate 11.5% and 92.8% | SK-MEL-5 melanoma 92.8% | UACC-62 melanoma 18.5% and 108% | SK-MEL-28 melanoma 82.6% and 110%
-24% (active) and 100% (inactive): LOX IMVI melanoma
-0.769% (active) and 105% (inactive): HT29 colon

Nc1ccc(Cl)c(S(=O)(=O)O)c1
inactive: HCT-15 colon 101% | HT29 colon 105% | SNB-19 CNS 94.4% | U251 CNS 99.8% | PC-3 prostate 108% | SK-MEL-5 melanoma 101% | UACC-62 melanoma 102% | LOX IMVI melanoma 97.5% | SK-MEL-28 melanoma 106%

Cc1ccc(N)cc1S(=O)(=O)O
inactive: HCT-15 colon 107% and 113% | HT29 colon 95.3% and 124% | SNB-19 CNS 107% and 108% | U251 CNS 106% and 103% | PC-3 prostate 98.9% | SK-MEL-5 melanoma 112% and 109% | UACC-62 melanoma 105% and 108% | LOX IMVI melanoma 105% and 109% | SK-MEL-28 melanoma 109% and 113%

NCCSSC/C=C\CSSCCN
inactive: HCT-15 colon 102% | HT29 colon 106% | SNB-19 CNS 105% | U251 CNS 92.1% | PC-3 prostate 78.3% | SK-MEL-5 melanoma 97.2% | UACC-62 melanoma 105% | LOX IMVI melanoma 97.5% | SK-MEL-28 melanoma 115%

COC(=O)c1nc(=S)[nH]c(C(=O)OC)c1C(=O)c1ccc(OC)cc1
inactive: HCT-15 colon 100% | HT29 colon 106% | SNB-19 CNS 101% | U251 CNS 108% | PC-3 prostate 93% | SK-MEL-5 melanoma 97.3% | UACC-62 melanoma 95.9% | LOX IMVI melanoma 94.8% | SK-MEL-28 melanoma 109%

O=C1C=CC[C@H](/C=C/c2ccccc2)O1
inactive: HT29 colon 29.8% and 28.4% | SNB-19 CNS 66.3% and 17.5% | PC-3 prostate 20.2% and 13%
81.7% (inactive) and 6.21% (active): UACC-62 melanoma
active: LOX IMVI melanoma 5.77% and -35.8%
31.7% (inactive) and -11.8% (active): SK-MEL-5 melanoma
40.3% (inactive) and -22.5% (active): SK-MEL-28 melanoma
33.4% (inactive) and -52.8% (active): HCT-15 colon
12.8% (inactive) and -30% (active): U251 CNS
